According to the supplement of paper PMC4466140:

Experiments:
Assay in all cases: SPOT peptide array binding signal intensity (averaged, normalized) (arbitrary units (background-subtracted, floor 0; scale differs between SH3 domains)); higher = stronger binding of the SH3 domain to the peptide
[1] = molecular target: AgAbp1
Outline: (§1)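 Spot intensities were captured after detection with anti-GST antibody, an HRP-linked anti-mouse secondary and luminol, and quantified with Genespotter. The probes were GST-fused SH3 domains from four yeast species, produced in E. coli BL21(DE3), purified on glutathione Sepharose and incubated at 10 μg/ml overnight at 4°C on cellulose-bound synthetic 15-mer peptides with cysteines replaced by serines. Binding signal is the normalized, background-subtracted spot intensity averaged over replicates, and its arbitrary units differ between domains.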

[2] = molecular target: AgBbc1
Outline: as §1

[3] = molecular target: AgBem1-D1
Outline: as §1

[4] = molecular target: AgBzz1-D1
Outline: as §1

[5] = molecular target: AgBzz1-D2
Outline: as §1

[6] = molecular target: AgCyk3
Outline: as §1

[7] = molecular target: AgFus1
Outline: as §1

[8] = molecular target: AgHof1
Outline: as §1

[9] = molecular target: AgHse1
Outline: as §1

[10] = molecular target: AgLsb1
Outline: as §1

[11] = molecular target: AgLsb4
Outline: as §1

[12] = molecular target: AgMyo5
Outline: as §1

[13] = molecular target: AgNbp2
Outline: as §1

[14] = molecular target: AgRvs167
Outline: as §1

[15] = molecular target: AgSho1
Outline: as §1

[16] = molecular target: AgSla1-D1-D2
Outline: as §1

[17] = molecular target: AgSla1-D3
Outline: as §1

[18] = molecular target: CaAbp1-D1
Outline: as §1

[19] = molecular target: CaAbp1-D2
Outline: as §1

[20] = molecular target: CaBbc1
Outline: as §1

[21] = molecular target: CaBem1-D1
Outline: as §1

[22] = molecular target: CaBzz1-D1
Outline: as §1

[23] = molecular target: CaBzz1-D2
Outline: as §1

[24] = molecular target: CaCyk3
Outline: as §1

[25] = molecular target: CaFus1
Outline: as §1

[26] = molecular target: CaHof1
Outline: as §1

[27] = molecular target: CaHse1
Outline: as §1

[28] = molecular target: CaLsb1
Outline: as §1

[29] = molecular target: CaLsb4
Outline: as §1

[30] = molecular target: CaMyo5
Outline: as §1

[31] = molecular target: CaNbp2
Outline: as §1

[32] = molecular target: CaRvs167
Outline: as §1

[33] = molecular target: CaRvs167-3
Outline: as §1

[34] = molecular target: CaSho1
Outline: as §1

[35] = molecular target: CaSla1-D1-D2
Outline: as §1

[36] = molecular target: CaSla1-D3
Outline: as §1

[37] = molecular target: ScAbp1
Outline: as §1

[38] = molecular target: ScBbc1
Outline: as §1

[39] = molecular target: ScBem1-D1
Outline: as §1

[40] = molecular target: ScBzz1-D1
Outline: as §1

[41] = molecular target: ScBzz1-D2
Outline: as §1

[42] = molecular target: ScCyk3
Outline: as §1

[43] = molecular target: ScFus1
Outline: as §1

[44] = molecular target: ScHof1
Outline: as §1

[45] = molecular target: ScHse1
Outline: as §1

[46] = molecular target: ScLsb1
Outline: as §1

[47] = molecular target: ScLsb2
Outline: as §1

[48] = molecular target: ScLsb3
Outline: as §1

[49] = molecular target: ScLsb4
Outline: as §1

[50] = molecular target: ScMyo3
Outline: as §1

[51] = molecular target: ScMyo5
Outline: as §1

[52] = molecular target: ScNbp2
Outline: as §1

[53] = molecular target: ScPex13
Outline: as §1

[54] = molecular target: ScRvs167
Outline: as §1

[55] = molecular target: ScSho1
Outline: as §1

[56] = molecular target: ScSla1-D1-D2
Outline: as §1

[57] = molecular target: ScSla1-D3
Outline: as §1

[58] = molecular target: SpAbp1-D1
Outline: as §1

[59] = molecular target: SpBbc1
Outline: as §1

[60] = molecular target: SpBzz1-D1
Outline: as §1

[61] = molecular target: SpBzz1-D2
Outline: as §1

[62] = molecular target: SpCyk3
Outline: as §1

[63] = molecular target: SpHof1
Outline: as §1

[64] = molecular target: SpHof1-2
Outline: as §1

[65] = molecular target: SpHof1-3
Outline: as §1

[66] = molecular target: SpHse1
Outline: as §1

[67] = molecular target: SpLsb1
Outline: as §1

[68] = molecular target: SpLsb4
Outline: as §1

[69] = molecular target: SpMyo1
Outline: as §1

[70] = molecular target: SpNbp2
Outline: as §1

[71] = molecular target: SpPex13
Outline: as §1

[72] = molecular target: SpRvs167
Outline: as §1

[73] = molecular target: SpSla1-D1-D2
Outline: as §1

[74] = molecular target: SpSla1-D3
Outline: as §1

Binder: KKEKKPPKIPKKVYT
- SPOT peptide array binding signal intensity [1]: 2950
- SPOT peptide array binding signal intensity [2]: 9.5
- SPOT peptide array binding signal intensity [3]: 8
- SPOT peptide array binding signal intensity [4]: 253
- SPOT peptide array binding signal intensity [5]: 43
- SPOT peptide array binding signal intensity [6]: ≤ 0
- SPOT peptide array binding signal intensity [7]: 1
- SPOT peptide array binding signal intensity [8]: 29.2
- SPOT peptide array binding signal intensity [9]: 35.5
- SPOT peptide array binding signal intensity [10]: ≤ 0
- SPOT peptide array binding signal intensity [11]: 1.5
- SPOT peptide array binding signal intensity [12]: ≤ 0
- SPOT peptide array binding signal intensity [13]: 19
- SPOT peptide array binding signal intensity [14]: 2.5
- SPOT peptide array binding signal intensity [15]: 5
- SPOT peptide array binding signal intensity [16]: ≤ 0
- SPOT peptide array binding signal intensity [17]: 4.5
- SPOT peptide array binding signal intensity [18]: 892
- SPOT peptide array binding signal intensity [19]: 1670
- SPOT peptide array binding signal intensity [20]: 88.5
- SPOT peptide array binding signal intensity [21]: 28
- SPOT peptide array binding signal intensity [22]: 1950
- SPOT peptide array binding signal intensity [23]: 2760
- SPOT peptide array binding signal intensity [24]: ≤ 0
- SPOT peptide array binding signal intensity [25]: 99
- SPOT peptide array binding signal intensity [26]: 1
- SPOT peptide array binding signal intensity [27]: 110
- SPOT peptide array binding signal intensity [28]: 0.25
- SPOT peptide array binding signal intensity [29]: ≤ 0
- SPOT peptide array binding signal intensity [30]: 1.5
- SPOT peptide array binding signal intensity [31]: 10
- SPOT peptide array binding signal intensity [32]: 2
- SPOT peptide array binding signal intensity [33]: 4.5
- SPOT peptide array binding signal intensity [34]: 13
- SPOT peptide array binding signal intensity [35]: 79
- SPOT peptide array binding signal intensity [36]: ≤ 0
- SPOT peptide array binding signal intensity [37]: 901
- SPOT peptide array binding signal intensity [38]: 1
- SPOT peptide array binding signal intensity [39]: 16
- SPOT peptide array binding signal intensity [40]: 98
- SPOT peptide array binding signal intensity [41]: 9.5
- SPOT peptide array binding signal intensity [42]: ≤ 0
- SPOT peptide array binding signal intensity [43]: ≤ 0
- SPOT peptide array binding signal intensity [44]: 1.5
- SPOT peptide array binding signal intensity [45]: 91
- SPOT peptide array binding signal intensity [46]: 4.75
- SPOT peptide array binding signal intensity [47]: 2
- SPOT peptide array binding signal intensity [48]: 256
- SPOT peptide array binding signal intensity [49]: ≤ 0
- SPOT peptide array binding signal intensity [50]: ≤ 0
- SPOT peptide array binding signal intensity [51]: 4.25
- SPOT peptide array binding signal intensity [52]: 2
- SPOT peptide array binding signal intensity [53]: 11
- SPOT peptide array binding signal intensity [54]: 2
- SPOT peptide array binding signal intensity [55]: 109
- SPOT peptide array binding signal intensity [56]: 10
- SPOT peptide array binding signal intensity [57]: 14.5
- SPOT peptide array binding signal intensity [58]: 396
- SPOT peptide array binding signal intensity [59]: 3.5
- SPOT peptide array binding signal intensity [60]: 158
- SPOT peptide array binding signal intensity [61]: 0.75
- SPOT peptide array binding signal intensity [62]: ≤ 0
- SPOT peptide array binding signal intensity [63]: 1.75
- SPOT peptide array binding signal intensity [64]: 1
- SPOT peptide array binding signal intensity [65]: 6.25
- SPOT peptide array binding signal intensity [66]: 1.5
- SPOT peptide array binding signal intensity [67]: 55
- SPOT peptide array binding signal intensity [68]: ≤ 0
- SPOT peptide array binding signal intensity [69]: 3.25
- SPOT peptide array binding signal intensity [70]: ≤ 0
- SPOT peptide array binding signal intensity [71]: ≤ 0
- SPOT peptide array binding signal intensity [72]: 8.33
- SPOT peptide array binding signal intensity [73]: 4
- SPOT peptide array binding signal intensity [74]: 3.5
